Reference: PubChem BioAssay (NCATS)
Where “and” joins values, the source holds several entries; their conditions need not be identical. Equal values may be shown once. Records with an inconclusive call do not appear. Calls of active or inactive are those of the source. The call rests on the fitted dose curve; in most records, active means well fitted curve in the direction sought with a large enough effect; inconclusive means small, poorly fitted or top-dose-only effect, or another doubt; inactive means no such curve, though single readings can be large; an effect the other way counts as inactive or inconclusive.

How the values were obtained:
[1] = qHTS of pediatric cancer cell lines to identify multiple opportunities for drug repurposing: Primary screen for SK-N-MC cells (AID 1347093); conditions: SK-N-MC viability, CellTiter-Glo luminescence, 48 h; series mostly up to 46 µM; further: potency means the concentration at half of the fitted maximal effect
Outline: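 Metabolically active cells were quantified by ATP-dependent luminescence (CellTiter-Glo, 15 min at room temperature) following 48 h treatment. Cells had been plated at 500-1,000 per well and settled for 5 h beforehand.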

[2] = qHTS of pediatric cancer cell lines to identify multiple opportunities for drug repurposing: Primary screen for NB1643 cells (AID 1347099); conditions: NB1643 neuroblastoma viability, CellTiter-Glo luminescence, 48 h; series mostly up to 46 µM; further: nearly all actives have a fitted effect of over 50% in size; further: potency means the concentration at half of the fitted maximal effect
Outline: (§1)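 Cells plated at 500-1,000/well in growth medium, compounds added after 5 h. MIPE tested at 11 points (from 0.78 nM), NPC at 8 points (from 0.59 nM). CellTiter-Glo luminescence after 48 h; concentration-response curves from primary screen.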

[3] = qHTS of pediatric cancer cell lines to identify multiple opportunities for drug repurposing: Primary screen for OHS-50 cells (AID 1347103); conditions: OHS-50 osteosarcoma viability, CellTiter-Glo luminescence, 48 h; series mostly up to 57.3 µM; further: nearly all actives have a fitted effect of over 40% in size; further: potency means the concentration at half of the fitted maximal effect
Outline: (§2)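 Cells (500-1,000/well) rested 5 h, then received compounds for 48 h; metabolically active cells were measured by CellTiter-Glo luminescence. Final concentrations spanned up to 46 µM (MIPE, 11-point) or 0.59 nM-46 µM (NPC, 8-point) in primary screens, 11-point in follow-ups.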

[4] = qHTS of pediatric cancer cell lines to identify multiple opportunities for drug repurposing: Primary screen for control Hh wild type fibroblast cells (AID 1347106); conditions: Hh wild-type fibroblast viability, CellTiter-Glo luminescence, 48 h; series mostly up to 46 µM;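 further: a drop in luminescence marks cytotoxicity and a rise apparent proliferation; nearly all actives have a fitted effect of over 55% in size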
Outline: (§3)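 Cells (500-1,000/well) in growth media were settled 5 h at 37 degrees C, then given compounds for 48 h. Viability was read as CellTiter-Glo luminescence. Primary runs used MIPE at 11 points (0.78 nM-46 µM) and NPC at 8 points (0.59 nM-46 µM); follow-ups used 11 points.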

[5] = qHTS of pediatric cancer cell lines to identify multiple opportunities for drug repurposing: Primary screen for Rh41 cells (AID 1347108); conditions: Rh41 rhabdomyosarcoma viability, CellTiter-Glo luminescence, 48 h; series mostly up to 46 µM; further: nearly all actives have a fitted effect of over 70% in size; further: potency means the concentration at half of the fitted maximal effect
Outline: as §1

[6] = qHTS of pediatric cancer cell lines to identify multiple opportunities for drug repurposing: Confirmatory screen for A673 cells (AID 1347110); conditions: A673 Ewing sarcoma cell viability; series mostly up to 45.9 µM;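 further: cells exposed to compound for 48 h before the viability read; nearly all actives have a fitted effect of over 65% in size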; further: potency means the concentration at half of the fitted maximal effect
Outline: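 Viability was read as ATP luminescence (CellTiter-Glo) after 48 h of compound exposure at 37 C in A673 cells seeded at 500-1,000/well. Titrations reached 46 uM final, with 11 points in the confirmatory screen. Concentration-response curves were fitted directly.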

[7] = qHTS of pediatric cancer cell lines to identify multiple opportunities for drug repurposing: Confirmatory screen for BT-12 cells (AID 1347112); conditions: BT-12 rhabdoid tumor cells, viability; series mostly up to 45.9 µM; further: nearly all actives have a fitted effect of over 55% in size
Outline: as §3

[8] = qHTS of pediatric cancer cell lines to identify multiple opportunities for drug repurposing: Confirmatory screen for LAN-5 cells (AID 1347113); conditions: LAN-5 neuroblastoma cell viability; series mostly up to 45.9 µM; further: nearly all actives have a fitted effect of over 65% in size; further: potency means the concentration at half of the fitted maximal effect
Outline: as §3

[9] = qHTS of pediatric cancer cell lines to identify multiple opportunities for drug repurposing: Primary screen for U-2 OS cells (AID 1347096); conditions: U-2 OS viability, CellTiter-Glo luminescence, 48 h; series mostly up to 46 µM; further: nearly all actives have a fitted effect of over 50% in size; further: potency means the concentration at half of the fitted maximal effect
Outline: as §3

[10] = qHTS of pediatric cancer cell lines to identify multiple opportunities for drug repurposing: Primary screen for Saos-2 cells (AID 1347097); conditions: Saos-2 viability, CellTiter-Glo ATP luminescence, 48 h; series mostly up to 46 µM; further: nearly all actives have a fitted effect of over 40% in size; further: potency means the concentration at half of the fitted maximal effect
Outline: as §1

[11] = qHTS of pediatric cancer cell lines to identify multiple opportunities for drug repurposing: Primary screen for Rh18 cells (AID 1347102); conditions: Rh18 rhabdomyosarcoma viability, CellTiter-Glo luminescence, 48 h; series mostly up to 46 µM; further: nearly all actives have a fitted effect of over 65% in size; further: potency means the concentration at half of the fitted maximal effect
Outline: as §3

[12] = qHTS of pediatric cancer cell lines to identify multiple opportunities for drug repurposing: Primary screen for SK-N-SH cells (AID 1347098); conditions: SK-N-SH viability, CellTiter-Glo luminescence, 48 h; series mostly up to 57 µM; further: nearly all actives have a fitted effect of over 65% in size; further: potency means the concentration at half of the fitted maximal effect
Outline: as §2

[13] = qHTS of pediatric cancer cell lines to identify multiple opportunities for drug repurposing: Primary screen for LAN-5 cells (AID 1347100); conditions: LAN-5 neuroblastoma viability, CellTiter-Glo luminescence, 48 h; series mostly up to 46 µM; further: potency means the concentration at half of the fitted maximal effect
Outline: as §3

[14] = qHTS of pediatric cancer cell lines to identify multiple opportunities for drug repurposing: Primary screen for RD cells (AID 1347104); conditions: RD rhabdomyosarcoma viability, CellTiter-Glo luminescence, 48 h; series mostly up to 46 µM; further: nearly all actives have a fitted effect of over 55% in size; further: potency means the concentration at half of the fitted maximal effect
Outline: as §1

[15] = qHTS of pediatric cancer cell lines to identify multiple opportunities for drug repurposing: Primary screen for MG 63 (6-TG R) cells (AID 1347105); conditions: MG 63 (6-TG R) viability, CellTiter-Glo, 48 h; series mostly up to 46 µM; further: nearly all actives have a fitted effect of over 50% in size; further: potency means the concentration at half of the fitted maximal effect
Outline: as §1

[16] = qHTS of pediatric cancer cell lines to identify multiple opportunities for drug repurposing: Primary screen for Rh30 cells (AID 1347107); conditions: Rh30 rhabdomyosarcoma viability, CellTiter-Glo luminescence, 48 h; series mostly up to 46 µM; further: nearly all actives have a fitted effect of over 75% in size
Outline: as §3

[17] = qHTS of pediatric cancer cell lines to identify multiple opportunities for drug repurposing: Confirmatory screen for NB1643 cells (AID 1347109); conditions: NB1643 neuroblastoma cell viability; series mostly up to 45.9 µM; further: nearly all actives have a fitted effect of over 45% in size
Outline: as §3

[18] = qHTS of pediatric cancer cell lines to identify multiple opportunities for drug repurposing: Primary screen for BT-12 cells (AID 1347101); conditions: BT-12 viability, CellTiter-Glo luminescence, 48 h; series mostly up to 57.3 µM; further: nearly all actives have a fitted effect of over 25% in size; further: potency means the concentration at half of the fitted maximal effect
Outline: as §2

[19] = qHTS of pediatric cancer cell lines to identify multiple opportunities for drug repurposing: Primary screen for BT-37 cells (AID 1347094); conditions: BT-37 viability, CellTiter-Glo luminescence, 48 h; series mostly up to 57.3 µM
Outline: as §1

[20] = qHTS of pediatric cancer cell lines to identify multiple opportunities for drug repurposing: Primary screen for NB-EBc1 cells (AID 1347095); conditions: NB-EBc1 neuroblastoma viability, CellTiter-Glo luminescence, 48 h; series mostly up to 46 µM; further: potency means the concentration at half of the fitted maximal effect
Outline: as §1

Measured: Potency

Cn1cnc2c(F)c(Nc3ccc(Br)cc3Cl)c(C(=O)NOCCO)cc21
inactive: [3] | [4] | [6] | [7] | [8]
active: [1] 2.64 µM | [2] 9.35 µM | [5] 14.8 µM

CC1(C)Cc2c(-c3ccccc3)c(-c3ccc(Cl)cc3)c(CC(=O)O)n2C1
active: [1] 26.4 µM | [10] 33.2 µM
inactive: [9] | [11] | [4]

CCCS(=O)(=O)Nc1ccc(F)c(C(=O)c2c[nH]c3ncc(-c4ccc(Cl)cc4)cc23)c1F
inactive: [7]
active: [1] 10.5 µM | [12] 4.82 µM | [2] 3.32 µM | [13] 20.9 µM | [3] 6.85 µM | [14] 18.7 µM | [15] 14.8 µM | [6] 16.5 µM

COc1ccc(CCN2CCN(CCCc3ccccc3)CC2)cc1OC
active: [1] 18.7 µM
inactive: [9] | [12] | [11] | [15] | [4] | [16] | [5]

CC[C@@H](C)[C@H](NC(=O)[C@H](CC1CCCCC1)NC(=O)c1ccno1)C(=O)N1CCC2(CCc3ccccc32)CC1
inactive: [9] | [12] | [11] | [15] | [4]
active: [1] 8.33 µM | [2] 23.5 µM | [3] 17.2 µM

S=C(NCc1ccc2c(c1)OCO2)N1CCN(c2ncnc3c2oc2ccccc23)CC1
active: [1] 4.29 µM | [2] 8.55 µM | [13] 30.3 µM | [3] 1.98 µM
inactive: [12] | [15] | [4] | [16]

OC[C@H](Cc1ccccc1)Nc1nc(Oc2ccc3c(c2)CCC3)nc2c1ncn2Cc1ccc(-c2ccccc2)cc1
inactive: [9] | [12] | [13] | [11] | [15] | [4] | [16] | [17] | [7]
active: [1] 1.87 µM | [6] 4.65 µM

CCc1cncnc1N1CCN(Cc2nc3ccc(C(F)(F)F)cc3[nH]2)CC1
inactive: [9] | [4]
active: [1] 23.5 µM | [18] 12.2 µM | [3] 15.3 µM

c1ccc(-c2nn3c(c2-c2ccnc4cc(OCCN5CCOCC5)ccc24)CCC3)nc1
inactive: [1] | [9] | [12] | [18] | [11] | [14] | [15] | [4] | [16] | [5]

Cc1cn[nH]c1
active: [3] 0.611 µM
not listed: [5] | [14] | [18] | [19] | [20]
inactive: all other assays above

NC[C@H](O)c1ccc(O)c(O)c1
not listed: [1] | [6] | [7] | [8] | [17]
inactive: all other assays above

CCOc1ccc(Cc2cc([C@@H]3O[C@H](CO)[C@@H](O)[C@H](O)[C@@H]3O)ccc2Cl)cc1
inactive: [9] | [2] | [11] | [15] | [4] | [16] | [5]
active: [1] 20.9 µM

Cn1cc(-c2ccc3nnc(C(F)(F)c4ccc5ncccc5c4)n3n2)cn1
inactive: [1] | [9] | [2] | [14] | [4]

CN(C)c1ccc(Nc2nc(N)n(C(=O)c3c(F)cccc3F)n2)cc1
inactive: [11] | [4] | [16] | [5]
active: [1] 0.469 µM | [10] 16.6 µM | [12] 3.83 µM | [2] 11.8 µM | [13] 0.833 µM | [15] 18.7 µM

Cc1ccc(NC(=O)c2cccc(C(C)(C)C#N)c2)cc1Nc1ccc2ncn(C)c(=O)c2c1
active: [1] 18.7 µM | [20] 5.26 µM | [12] 24.1 µM | [2] 18.7 µM | [14] 1.18 µM
inactive: [15] | [4]

O=c1[nH]c(-c2ccc(C(F)(F)F)cc2)nc2c1CSCC2
active: [1] 13.2 µM
inactive: [9] | [13] | [11] | [4]

CCC(C)(C)C(=O)O[C@H]1C[C@@H](C)C=C2C=C[C@H](C)[C@H](CC[C@@H]3C[C@@H](O)CC(=O)O3)[C@H]21
active: [1] 33.2 µM | [9] 18.7 µM | [10] 2.37 µM and 2.96 µM | [12] 7.7 µM and 21.5 µM | [18] 1.38 µM and 1.93 µM | [11] 8.41 µM and 14.8 µM | [3] 6.17 µM and 10.9 µM | [15] 2.66 µM and 4.69 µM | [6] 5.22 µM
inactive: [13] | [14] | [4] | [7] | [8]

O=c1[nH]cnc2[nH]ncc12
active: [3] 21.7 µM
not listed: [1] | [5] | [6] | [7] | [8] | [17]
inactive: all other assays above

OCCC#Cc1nc(-c2ccc(F)cc2)c(-c2ccncc2)n1CCCc1ccccc1
inactive: [12] | [4]
active: [1] 18.7 µM | [20] 16.6 µM | [13] 16.6 µM | [3] 27.3 µM | [15] 29.6 µM | [5] 18.7 µM

CCCS(=O)(=O)Nc1ccc(F)c(C(=O)c2c[nH]c3ncc(Cl)cc23)c1F
active: [1] 4.18 µM | [10] 11.8 µM | [12] 19.2 µM | [2] 20.9 µM | [3] 13.7 µM | [14] 18.7 µM

Cc1c(C)c2c(c(C)c1O)CCC(C)(COc1ccc(CC3SC(=O)NC3=O)cc1)O2 (stereo not given)
not listed: [1] | [18]
inactive: all other assays above

CCOc1cc(C(=O)Nc2ccc(Cl)c(-c3nc4ccccc4[nH]3)c2)cc(OCC)c1OCC
active: [12] 5.41 µM | [2] 11.8 µM | [14] 2.96 µM
inactive: [20] | [18] | [11] | [3] | [15]

CNC(=O)c1ccc(C)c(-n2c(C)cc(OCc3ccc(F)cc3F)c(Br)c2=O)c1
active: [13] 20.9 µM | [3] 24.3 µM
inactive: [19] | [9] | [12] | [14] | [4]

NCCCC(N)(C(=O)O)C(F)F (stereo not given)
not listed: [1] | [2]
inactive: all other assays above

OC(CN1CCC(Cc2ccc(F)cc2)CC1)c1ccc(Cl)cc1 (stereo not given)
active: [6] 3.69 µM
not listed: [1] | [2] | [5] | [12] | [17] | [20]
inactive: all other assays above

COc1cc(Oc2ccnc3cc(OC)c(OC)cc23)ccc1NC(=O)NC(C)c1nccs1 (stereo not given)
inactive: [19] | [9] | [2] | [11] | [14] | [4]

N#Cc1ccc(C(c2ccc(C#N)cc2)n2cncn2)cc1
inactive: [20] | [9] | [13] | [11] | [4]

COc1ccc(-c2c(-c3ccc(O)cc3O)n[nH]c2C)cc1
active: [20] 38.2 µM | [3] 44.4 µM
inactive: [9] | [11] | [14] | [15] | [4]

COCCNCCCn1c(C(=O)CF)c(-c2ccc(C)cc2)c2c(N)ncnc21
inactive: [19] | [20] | [9] | [13] | [18] | [14] | [4] | [5]

COCC(=O)NCC=Cc1ccc2ncnc(Nc3ccc(Oc4ccc(C)nc4)c(C)c3)c2c1
inactive: [9] | [15] | [4]
active: [10] 16.6 µM | [2] 20.9 µM | [13] 18.7 µM | [18] 19.3 µM | [3] 19.3 µM | [6] 23.3 µM | [8] 42.7 µM
